Test results from publication PMC7862700, “An all-to-all approach to the identification of sequence-specific readers for epigenetic DNA modifications on cytosine”.

What was measured:
Test in all cases: DAPPL (digital affinity profiling via proximity ligation, sequencing); 10 mM Tris-HCl pH 7.5, 50 mM NaCl, 1 mM DTT, 4% glycerol, room temperature, 30 min; GST-TFs on glutathione beads, 16-mer random dsDNA library, 0.1% formaldehyde crosslink after washing; high values mean tight binding
Conditions in all cases: protein: recombinant; tags: N-terminal GST; dsDNA, one strand shown
[1] = biological target: T1, FLI1 (Homo sapiens, UniProt Q01543 1-452)
T1 sequence: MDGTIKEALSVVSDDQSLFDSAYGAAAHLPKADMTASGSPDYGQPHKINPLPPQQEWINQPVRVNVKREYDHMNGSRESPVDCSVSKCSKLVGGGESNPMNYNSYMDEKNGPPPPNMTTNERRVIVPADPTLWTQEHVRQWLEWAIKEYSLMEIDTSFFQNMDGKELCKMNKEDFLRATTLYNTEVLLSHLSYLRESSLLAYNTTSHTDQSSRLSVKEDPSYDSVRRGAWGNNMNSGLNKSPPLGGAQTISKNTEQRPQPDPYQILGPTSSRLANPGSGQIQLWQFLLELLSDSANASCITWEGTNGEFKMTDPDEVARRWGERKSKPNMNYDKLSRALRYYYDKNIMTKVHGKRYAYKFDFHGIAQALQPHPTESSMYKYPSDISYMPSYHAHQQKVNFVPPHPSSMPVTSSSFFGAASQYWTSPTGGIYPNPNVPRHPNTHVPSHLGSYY
In short: (§1)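 Human transcription factors carrying a GST fusion were produced in yeast, bound to glutathione beads, tagged with DNA barcodes and pooled together with a tag-only sample. Each pool was held with 200 nmole of a random double-stranded 16-mer DNA library in Tris/NaCl/DTT/glycerol buffer for 30 min at room temperature, then washed, crosslinked in 0.1% formaldehyde, proximity-ligated with BsaI/T4 ligase (1 h, 37 °C), PCR-amplified and sequenced on an Illumina NextSeq500. Binding signal is the read frequency of each hexamer for a given factor divided by its frequency in the tag-only sample.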

[2] = biological target: T2, ELK1 (Homo sapiens, UniProt P19419 1-428)
T2 sequence: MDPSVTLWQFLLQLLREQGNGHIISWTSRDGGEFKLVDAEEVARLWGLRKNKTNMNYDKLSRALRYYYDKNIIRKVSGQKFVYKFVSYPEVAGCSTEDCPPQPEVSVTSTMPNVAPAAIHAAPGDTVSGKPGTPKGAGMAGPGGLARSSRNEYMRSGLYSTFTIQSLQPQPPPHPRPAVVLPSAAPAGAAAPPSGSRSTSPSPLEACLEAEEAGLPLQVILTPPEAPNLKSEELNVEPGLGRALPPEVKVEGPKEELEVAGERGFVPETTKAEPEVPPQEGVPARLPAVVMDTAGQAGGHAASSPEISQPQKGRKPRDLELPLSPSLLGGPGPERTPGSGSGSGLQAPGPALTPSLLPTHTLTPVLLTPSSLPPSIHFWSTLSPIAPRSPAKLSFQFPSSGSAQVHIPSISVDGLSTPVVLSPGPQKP
In short: as §1

[3] = biological target: T3, GABPA (Homo sapiens, UniProt Q06546 1-454)
T3 sequence: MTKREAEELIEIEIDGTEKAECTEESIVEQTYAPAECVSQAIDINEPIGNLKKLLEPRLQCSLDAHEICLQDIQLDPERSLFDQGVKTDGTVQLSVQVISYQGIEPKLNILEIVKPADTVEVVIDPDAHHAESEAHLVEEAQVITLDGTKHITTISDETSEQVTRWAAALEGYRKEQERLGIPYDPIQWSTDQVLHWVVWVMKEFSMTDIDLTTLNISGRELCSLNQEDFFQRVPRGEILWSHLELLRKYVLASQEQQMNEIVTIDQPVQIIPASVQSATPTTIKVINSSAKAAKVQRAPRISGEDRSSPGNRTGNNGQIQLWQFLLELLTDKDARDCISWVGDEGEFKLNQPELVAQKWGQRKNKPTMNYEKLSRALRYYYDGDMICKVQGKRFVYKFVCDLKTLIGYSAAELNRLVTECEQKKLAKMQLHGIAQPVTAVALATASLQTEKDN
In short: as §1

[4] = biological target: T4, ERG (Homo sapiens, UniProt P11308 1-479)
T4 sequence: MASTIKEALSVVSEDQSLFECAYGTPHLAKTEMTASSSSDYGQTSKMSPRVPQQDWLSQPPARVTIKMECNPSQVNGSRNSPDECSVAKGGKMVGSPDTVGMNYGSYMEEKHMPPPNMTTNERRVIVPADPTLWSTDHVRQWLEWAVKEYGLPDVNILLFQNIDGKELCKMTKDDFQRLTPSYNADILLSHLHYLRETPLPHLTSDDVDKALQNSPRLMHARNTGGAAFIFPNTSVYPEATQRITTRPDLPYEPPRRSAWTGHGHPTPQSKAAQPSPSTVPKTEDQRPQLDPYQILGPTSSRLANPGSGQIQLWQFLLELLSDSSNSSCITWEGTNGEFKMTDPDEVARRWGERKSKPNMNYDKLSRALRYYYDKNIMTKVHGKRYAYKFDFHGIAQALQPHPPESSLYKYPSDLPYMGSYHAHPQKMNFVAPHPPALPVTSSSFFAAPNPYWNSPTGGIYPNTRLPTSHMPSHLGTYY
In short: as §1

[5] = biological target: ELF1 (Homo sapiens, UniProt P32519 1-619)
In short: as §1

[6] = biological target: T5, EHF (Homo sapiens, UniProt Q9NZC4 1-300)
T5 sequence: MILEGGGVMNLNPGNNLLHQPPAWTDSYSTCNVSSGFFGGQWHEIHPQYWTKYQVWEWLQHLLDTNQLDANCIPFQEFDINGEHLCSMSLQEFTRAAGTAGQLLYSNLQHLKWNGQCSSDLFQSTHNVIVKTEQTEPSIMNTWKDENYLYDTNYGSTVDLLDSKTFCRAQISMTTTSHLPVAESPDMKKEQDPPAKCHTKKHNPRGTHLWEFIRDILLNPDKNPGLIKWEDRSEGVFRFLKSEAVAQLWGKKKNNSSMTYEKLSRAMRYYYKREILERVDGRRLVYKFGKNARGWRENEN
In short: as §1

[7] = biological target: SPI1 (Homo sapiens, UniProt P17947 1-270)
In short: as §1

[8] = biological target: SPIB (Homo sapiens, UniProt Q01892 1-262)
In short: as §1

[9] = biological target: T6, ELK3 (Homo sapiens, UniProt P41970 1-407)
T6 sequence: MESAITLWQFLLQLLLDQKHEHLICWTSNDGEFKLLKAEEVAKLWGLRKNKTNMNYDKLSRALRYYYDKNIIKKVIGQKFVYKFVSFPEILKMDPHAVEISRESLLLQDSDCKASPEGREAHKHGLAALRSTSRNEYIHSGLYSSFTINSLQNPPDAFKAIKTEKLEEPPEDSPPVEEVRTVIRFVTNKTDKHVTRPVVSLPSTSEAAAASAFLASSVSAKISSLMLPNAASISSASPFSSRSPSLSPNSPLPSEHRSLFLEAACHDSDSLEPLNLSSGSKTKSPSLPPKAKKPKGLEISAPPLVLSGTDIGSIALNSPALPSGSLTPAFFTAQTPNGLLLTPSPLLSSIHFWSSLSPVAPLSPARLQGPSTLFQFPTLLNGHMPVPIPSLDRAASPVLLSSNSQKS
In short: as §1

ELF1, sequence (P32519 whole entry): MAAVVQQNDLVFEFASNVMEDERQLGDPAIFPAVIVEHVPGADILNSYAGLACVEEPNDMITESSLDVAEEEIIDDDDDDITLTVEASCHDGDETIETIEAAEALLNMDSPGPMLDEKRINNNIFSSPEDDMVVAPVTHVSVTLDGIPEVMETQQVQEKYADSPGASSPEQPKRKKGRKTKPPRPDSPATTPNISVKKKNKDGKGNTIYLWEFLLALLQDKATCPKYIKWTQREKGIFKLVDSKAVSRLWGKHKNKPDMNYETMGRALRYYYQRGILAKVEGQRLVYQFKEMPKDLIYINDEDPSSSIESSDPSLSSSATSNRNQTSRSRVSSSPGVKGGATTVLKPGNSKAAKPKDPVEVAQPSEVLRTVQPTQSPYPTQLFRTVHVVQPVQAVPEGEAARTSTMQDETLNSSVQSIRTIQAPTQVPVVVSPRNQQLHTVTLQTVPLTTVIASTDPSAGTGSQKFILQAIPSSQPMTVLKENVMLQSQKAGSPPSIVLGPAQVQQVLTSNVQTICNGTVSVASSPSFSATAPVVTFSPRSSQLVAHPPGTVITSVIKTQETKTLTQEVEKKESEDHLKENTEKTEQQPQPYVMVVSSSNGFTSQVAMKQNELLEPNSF
SPIB, sequence (Q01892 whole entry): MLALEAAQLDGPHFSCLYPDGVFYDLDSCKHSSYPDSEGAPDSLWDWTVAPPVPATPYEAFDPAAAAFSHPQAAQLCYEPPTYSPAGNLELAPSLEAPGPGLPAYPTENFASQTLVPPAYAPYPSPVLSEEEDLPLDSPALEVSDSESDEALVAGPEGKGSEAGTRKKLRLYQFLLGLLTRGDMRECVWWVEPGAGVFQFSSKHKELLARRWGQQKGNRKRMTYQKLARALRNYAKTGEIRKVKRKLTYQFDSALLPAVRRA

Sequence	binding signal [1]	binding signal [2]	binding signal [3]	binding signal [4]	binding signal [5]	binding signal [6]	binding signal [7]	binding signal [8]	binding signal [9]
ACTCAT	1.47 fold enrichment (6-mer frequency, TF over GST control)	1.34 fold enrichment (6-mer frequency, TF over GST control)	1.36 fold enrichment (6-mer frequency, TF over GST control)	1.16 fold enrichment (6-mer frequency, TF over GST control)	1.33 fold enrichment (6-mer frequency, TF over GST control)	1.25 fold enrichment (6-mer frequency, TF over GST control)	1.23 fold enrichment (6-mer frequency, TF over GST control)	1.35 fold enrichment (6-mer frequency, TF over GST control)	1.34 fold enrichment (6-mer frequency, TF over GST control)
ACCTAT	1.18 fold enrichment (6-mer frequency, TF over GST control)	1.26 fold enrichment (6-mer frequency, TF over GST control)	1.16 fold enrichment (6-mer frequency, TF over GST control)	1.07 fold enrichment (6-mer frequency, TF over GST control)	1.21 fold enrichment (6-mer frequency, TF over GST control)	1.21 fold enrichment (6-mer frequency, TF over GST control)	1.17 fold enrichment (6-mer frequency, TF over GST control)	1.15 fold enrichment (6-mer frequency, TF over GST control)	1.17 fold enrichment (6-mer frequency, TF over GST control)
TATTTC	2.04 fold enrichment (6-mer frequency, TF over GST control)	2.09 fold enrichment (6-mer frequency, TF over GST control)	2.06 fold enrichment (6-mer frequency, TF over GST control)	2.32 fold enrichment (6-mer frequency, TF over GST control)	2.06 fold enrichment (6-mer frequency, TF over GST control)	2.21 fold enrichment (6-mer frequency, TF over GST control)	2.02 fold enrichment (6-mer frequency, TF over GST control)	2.19 fold enrichment (6-mer frequency, TF over GST control)	2.21 fold enrichment (6-mer frequency, TF over GST control)
TACGCC	1.39 fold enrichment (6-mer frequency, TF over GST control)	1.22 fold enrichment (6-mer frequency, TF over GST control)	1.3 fold enrichment (6-mer frequency, TF over GST control)	1.16 fold enrichment (6-mer frequency, TF over GST control)	1.28 fold enrichment (6-mer frequency, TF over GST control)	1.18 fold enrichment (6-mer frequency, TF over GST control)	1.18 fold enrichment (6-mer frequency, TF over GST control)	1.18 fold enrichment (6-mer frequency, TF over GST control)	1.23 fold enrichment (6-mer frequency, TF over GST control)
TATGCA	1.24 fold enrichment (6-mer frequency, TF over GST control)	1.24 fold enrichment (6-mer frequency, TF over GST control)	1.24 fold enrichment (6-mer frequency, TF over GST control)	1.26 fold enrichment (6-mer frequency, TF over GST control)	1.18 fold enrichment (6-mer frequency, TF over GST control)	1.12 fold enrichment (6-mer frequency, TF over GST control)	1.34 fold enrichment (6-mer frequency, TF over GST control)	1.25 fold enrichment (6-mer frequency, TF over GST control)	1.15 fold enrichment (6-mer frequency, TF over GST control)
GGATTT	1.33 fold enrichment (6-mer frequency, TF over GST control)	1.25 fold enrichment (6-mer frequency, TF over GST control)	1.26 fold enrichment (6-mer frequency, TF over GST control)	1.34 fold enrichment (6-mer frequency, TF over GST control)	1.23 fold enrichment (6-mer frequency, TF over GST control)	1.24 fold enrichment (6-mer frequency, TF over GST control)	1.22 fold enrichment (6-mer frequency, TF over GST control)	1.29 fold enrichment (6-mer frequency, TF over GST control)	1.48 fold enrichment (6-mer frequency, TF over GST control)
GTTTTG	1.19 fold enrichment (6-mer frequency, TF over GST control)	1.17 fold enrichment (6-mer frequency, TF over GST control)	1.2 fold enrichment (6-mer frequency, TF over GST control)	1.25 fold enrichment (6-mer frequency, TF over GST control)	1.23 fold enrichment (6-mer frequency, TF over GST control)	1.15 fold enrichment (6-mer frequency, TF over GST control)	1.2 fold enrichment (6-mer frequency, TF over GST control)	1.23 fold enrichment (6-mer frequency, TF over GST control)	1.11 fold enrichment (6-mer frequency, TF over GST control)
TGATGT	1.31 fold enrichment (6-mer frequency, TF over GST control)	1.31 fold enrichment (6-mer frequency, TF over GST control)	1.19 fold enrichment (6-mer frequency, TF over GST control)	1.13 fold enrichment (6-mer frequency, TF over GST control)	1.26 fold enrichment (6-mer frequency, TF over GST control)	1.14 fold enrichment (6-mer frequency, TF over GST control)	1.25 fold enrichment (6-mer frequency, TF over GST control)	1.41 fold enrichment (6-mer frequency, TF over GST control)	1.12 fold enrichment (6-mer frequency, TF over GST control)
